This is an account of results in PubChem BioAssay AID798 (PCMD, 2007).

Screen size: about 220,000 compounds; about 300 (0.14%) were called active.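 Rule for the calls: active = inhibition of at least 40%; inactive = inhibition below 40%.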 For the sample, actives were picked, then their nearest neighbours and some compounds at random.

The target in the test is Coagulation factor XI (Homo sapiens) (UniProt P03951). The test can be described thus: factor XIa enzyme inhibition, large library – biochemical, 1536-well, primary screen (AID 798).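 Note: fluorescence of freed AMC excited at 355 nm; 0% = enzyme without compound and 100% = no enzyme blank.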 The settings on record: purified FXIa, Boc-Glu-Ala-Arg-AMC fluorogenic substrate; at 5 µM; active compounds read high.
Coagulation factor XI (Homo sapiens), sequence (P03951 19-387 limits assumed): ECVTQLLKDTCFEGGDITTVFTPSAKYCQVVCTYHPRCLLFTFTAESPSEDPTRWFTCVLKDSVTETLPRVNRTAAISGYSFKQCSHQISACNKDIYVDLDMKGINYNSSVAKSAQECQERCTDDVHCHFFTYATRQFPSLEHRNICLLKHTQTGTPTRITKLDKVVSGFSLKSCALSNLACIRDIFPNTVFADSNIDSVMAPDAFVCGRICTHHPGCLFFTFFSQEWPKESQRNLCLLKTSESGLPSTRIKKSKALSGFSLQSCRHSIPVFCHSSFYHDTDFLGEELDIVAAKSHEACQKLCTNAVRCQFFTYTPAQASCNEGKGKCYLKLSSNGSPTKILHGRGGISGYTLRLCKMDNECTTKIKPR
Coagulation factor XI (Homo sapiens), sequence (P03951 388-625 limits assumed): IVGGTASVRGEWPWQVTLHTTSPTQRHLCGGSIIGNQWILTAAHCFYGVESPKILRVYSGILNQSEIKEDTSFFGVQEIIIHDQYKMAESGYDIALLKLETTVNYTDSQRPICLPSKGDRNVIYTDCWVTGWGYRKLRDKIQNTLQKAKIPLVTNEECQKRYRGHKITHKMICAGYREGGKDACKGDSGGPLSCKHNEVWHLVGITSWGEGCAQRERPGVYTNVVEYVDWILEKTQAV
Broadly, the inhibition is the drop in the measured response relative to a control, in per cent. Regarding `CC(=O)NC1(c2ccc(F)cc2)CCN(C(=O)c2c(F)cccc2F)CC1`, the inhibition was -6.45% (inactive). The figure for `Cc1ccc(NC(=O)C2CCCN(S(=O)(=O)c3c(C)noc3C)C2)c(C)c1` (stereo unspecified) is -3.38% (inactive); for `C#CCNc1ccc(C(=O)OCC)cc1` it is 0.47% (inactive); for `NC(=O)Cn1nc([N+](=O)[O-])nc1Oc1ccc(Br)cc1` it is 0.41% (inactive).

Turning to `O=C1c2ccccc2C(=O)N1CCC(O)C[N+](=O)[O-]` (stereo unspecified), the inhibition was 1.96% (inactive).

`Cc1cc(C)nc(-n2ncc3c2CC(c2ccc(C(C)C)cc2)CC3=O)n1` (stereo unspecified): the inhibition was 4.85% (inactive). As for `CCOc1cc(CO)ccc1OCC(=O)N1CCCCC1`, the figure is 40.9% (active); as for `Cc1noc(C)c1COC(=O)COc1ccc(-c2ccccc2)cc1`, 9.94% (inactive). As for `Cc1nc(N2CCOCC2)sc1C(=O)NN`, the figure is -11.6% (inactive); as for `COc1ccc(OCC(=O)N2CCN(C(=O)c3cccs3)CC2)cc1`, -3.87% (inactive); as for `N#C/C(=C/c1cccc([N+](=O)[O-])c1)c1nnc2n1CCCCC2`, 0.95% (inactive). For `COC(=O)c1c(NC(=O)CCCC(=O)O)sc2c1CCCCC2`, the inhibition was -0.58% (inactive).

Consider `CN(c1ccccn1)c1ncnc2[nH]ncc12`, for which the inhibition was -2.65% (inactive). For the compound `COc1cccc(N2C(=O)CC(N3CCc4ccccc4C3)C2=O)c1` (stereo unspecified), the inhibition was -2.99% (inactive). Take `O=C(COC(=O)C12CC3CC(CC(O)(C3)C1)C2)NC12CC3CC(CC(C3)C1)C2`: the inhibition was -0.93% (inactive).

On to `COC(=O)c1ccc(/C=N\n2c(C)nnc2C)cc1`, for which the inhibition is -10.4% (inactive). Consider `COc1ccc(CN2C(=O)CC(Cc3ccc(C)cc3)C2=O)cc1OC` (stereo unspecified), for which the inhibition is 16.3% (inactive). The figure for `Cn1c(SCC(=O)N2CCOCC2)nnc1-c1ccc2ncccc2c1` is 4.39% (inactive). As for `COC(=O)CCCC1=CC2=CC(=O)C(C)(OC(=O)c3cccs3)C(=O)C2=CN1CC1CC1` (stereo unspecified), the figure is 0.2% (inactive); as for `C[C@H](NC(=O)c1nc[nH]c1C(=O)N[C@@H](C)C(=O)OC(C)(C)C)C(=O)OC(C)(C)C`, 1.92% (inactive). `CCc1ccc(S(=O)(=O)Nc2ccc(C)c(NS(C)(=O)=O)c2)cc1`: the inhibition was 1.46% (inactive). The figure for `C/C(Cc1ccccc1)=N\NC(=O)CNC(=O)c1ccccc1Cl` is 56.6% (active). With `Cc1nc(N)[nH]c(=O)c1Oc1cccc(C(F)(F)F)c1`, the inhibition is -2.42% (inactive). For `COc1ccc(OC)c(C(=O)c2ccc(C(=O)N3CCN(Cc4csc(C)n4)CC3)cc2)c1`, the inhibition is 1.41% (inactive). As for `COc1c(C)cc(C(=O)C2CCCN(S(=O)(=O)c3c(C)noc3C)C2)cc1C` (stereo unspecified), the figure is 102% (active); as for `Cc1ccc(NCc2n[nH]c(=S)n2-c2ccccc2)cc1Cl`, 0.9% (inactive); as for `Cc1ccc(C(=O)Cn2cc([N+](=O)[O-])nc2C)cc1`, 2.54% (inactive). As to `CCCCCCCCn1c2c(c(=N)c3c1CCC3)CCCC2`, the inhibition is 1.52% (inactive). The figure for `O=C(O)CCN=C1CCc2ccccc2N1` is -7.58% (inactive). Turning to `Cc1ccccc1CN1C[C@@H]2C[C@@H](c3ccc4nsnc4c3)N3CCC[C@@]23C1=O`, the inhibition was 2.82% (inactive). In the case of `CCOC(=O)CN(C)S(=O)(=O)c1ccc(-c2cc(C(=O)OC)sc2C(F)(F)F)cc1`, the inhibition was 32.6% (inactive).

As to `O=C(NC(=O)c1cc(OCC(F)(F)F)ccc1OCC(F)(F)F)Nc1ccccc1`, the inhibition was 10.4% (inactive).

In the case of `O=C(CCN1CCN(C/C=C/c2ccccc2)CC1)Nc1cccc(F)c1`, the inhibition is -3.15% (inactive). Turning to `CCOCCn1c(-c2ccccc2)nc2ccccc21`, the inhibition is 0.72% (inactive).

On to `COCCNC(=O)C(c1ccc(O)cc1)N(C(=O)CCC(=O)Nc1nccs1)c1ccc(C)cc1` (stereo unspecified), for which the inhibition is 1.25% (inactive). As for `CC(C(=O)NCC1CCCCC1)N(C)Cc1cccc(Cl)c1` (stereo unspecified), the inhibition is 0.53% (inactive). On to `COC(=O)c1sccc1-n1cccc1C(=O)C(=O)N1CCCCC1`, for which the inhibition was 0.21% (inactive). On to `O=C(COc1ccccc1[N+](=O)[O-])N/N=C/c1ccc[nH]1`, for which the inhibition is 2.13% (inactive). As for `C/C(=N/NC(=O)CC(=O)N/N=C(\C)c1ccc([N+](=O)[O-])cc1)c1ccc([N+](=O)[O-])cc1`, the figure is 0.21% (inactive); as for `Cc1cc(NC(=O)c2cccc(N3C(=O)CCC3=O)c2)no1`, 7.9% (inactive); as for `CCC(C)(C)NC(=O)CN(Cc1cccs1)C(=O)CNS(=O)(=O)c1ccc(F)cc1`, -7.45% (inactive).

With `CC(C)C(NC(=O)C1CCC(C(C)(C)C)CC1)C(=O)NCCCN1CCCCC1` (stereo unspecified), the inhibition was -3.84% (inactive). Take `C/C(=N/O)c1ccc(N2C(=O)C3C4C=CC(C3C2=O)C2C3C(=O)N(c5ccc(/C(C)=N/O)cc5)C(=O)C3C42)cc1` (stereo unspecified): the inhibition is -1.59% (inactive).

Consider `CNc1ccc([N+](=O)[O-])cc1C(=O)O`, for which the inhibition was -2.33% (inactive). In the case of `CN(C)/N=C/c1cc(Cl)cc([N+](=O)[O-])c1O`, the inhibition is 2.99% (inactive). As for `CC(C)C(O)C1CCN(Cc2nc(Cc3ccccc3Cl)no2)CC1` (stereo unspecified), the figure is -1.58% (inactive); as for `CCN=c1sc(C(=O)Nc2ccccc2)c(C)n1CC`, -2.02% (inactive); as for `CC(NC(=S)Nc1ccccc1)C1COc2ccccc2O1` (stereo unspecified), 3.5% (inactive).

As for `O=C(NCc1cccnc1)Nc1cccc(NC(=O)NCc2cccnc2)c1F`, the inhibition was -0.25% (inactive).

For the compound `CCOC(=O)C1=C(C)N=C2c3ccccc3C(=O)C2C1c1ccc(Br)cc1` (stereo unspecified), the inhibition is 5.54% (inactive). Turning to `COc1ccccc1-c1nnc(NC(=O)c2ccc3ncsc3c2)o1`, the inhibition was 10.2% (inactive). The figure for `CCc1cccc(CC)c1NC(=S)Nc1ccc2cn[nH]c2c1` is 0.17% (inactive); for `O=C(Cc1ccc(F)cc1)N1CCN=C1SCc1cccc([N+](=O)[O-])c1` it is -3.4% (inactive).

For the compound `O=C(NCc1ccccc1Cl)NC(=O)c1csc([N+](=O)[O-])c1`, the inhibition was -0.45% (inactive).

Consider `CC(C)(C)NC(=O)CSC(=Nc1ccccc1F)NC#N`, for which the inhibition is 7.8% (inactive). The figure for `OC(c1nc2ccccc2[nH]1)C(O)C(O)C(O)c1nc2ccccc2[nH]1` (stereo unspecified) is 1.7% (inactive); for `CCOC(=O)c1nn(-c2ccccc2F)c2nc(Nc3ccccc3)cc(=O)n12` it is -3.73% (inactive); for `CC1=C(C(=O)N(C)C)C(c2ccccc2OC(F)F)NC(=O)N1` (stereo unspecified) it is 0.62% (inactive).

Regarding `CC(C)c1nc(SCC(=O)NC(=O)NC(C)(C)C)n[nH]1`, the inhibition is 1.78% (inactive). The figure for `Cc1ccc(S(=O)(=O)N2CCN(CC(=O)N/N=C/c3cc([N+](=O)[O-])ccc3Cl)CC2)cc1` is 3.33% (inactive). As for `CCC1SC(CC)C(=O)N(CC(=O)NC2CCCCC2)C1=O` (stereo unspecified), the inhibition is 26% (inactive).

Take `Cc1c(Cl)cccc1NC(=O)Nc1ccc(C(=O)N2CCCC2)cc1`: the inhibition was 18.9% (inactive). The figure for `O=C(O)c1ccccc1OCc1ccccc1Cl` is 1.64% (inactive).

For the compound `COc1cccc(/C=C/C(=O)Nc2ccc3c(c2)OCCO3)c1`, the inhibition was -8.27% (inactive). The figure for `C#CCOCCOCCOCCNc1nc(N2CCN(C(=O)[C@H](CCC(=O)O)n3cc(C(N)CO)nn3)CC2)nc(N2CCN(C(=O)[C@H](CCCCN)n3cc(C(N)CC(C)C)nn3)CC2)n1` (stereo partly specified) is 0.58% (inactive). As for `Cc1cnc(NC(=O)Cn2cnc3c2c(=O)n(C)c(=O)n3C)s1`, the figure is -1.78% (inactive); as for `COc1cc(-c2nnn(CC(=O)NCc3ccccc3)n2)cc(OC)c1OC`, 3% (inactive). For `S=c1nc2ccccc2c2nc(-c3cccnc3)[nH]n12`, the inhibition is -1.46% (inactive). The figure for `C/C(Cc1ccccc1)=N\NC(=O)CNC(=O)c1cccc(Br)c1` is 9.13% (inactive).

Take `CCOc1ccc(Oc2nc(C)cc(OC)n2)nn1`: the inhibition was 4.79% (inactive). As for `C/C(Cc1ccccc1)=N\NC(=O)CNC(=O)c1ccc2c(c1)OCCO2`, the figure is -2.1% (inactive); as for `Cc1ccccc1C(=O)Nc1ccc(N2CCCCCC2)cc1`, -3.76% (inactive). As for `O=C(CNCc1ccc(F)cc1)Nc1ccccc1-c1ccccc1`, the figure is 5.85% (inactive); as for `CN1CCN(C(=O)CCc2ncc(C(F)(F)F)cc2Cl)CC1`, 7.14% (inactive). As for `O=S(=O)(Nc1ccc2cn[nH]c2c1)c1ccccc1`, the figure is -7.54% (inactive). For `CCc1ccc(Oc2coc3cc(OC(=O)c4cc5ccccc5oc4=O)ccc3c2=O)cc1`, the inhibition was -3.61% (inactive). For the compound `CN(C)CC(C)(C)CNC(=O)c1cc(Br)cc(Br)c1O`, the inhibition is -3.11% (inactive). In the case of `COc1ccc(CNC(=O)COC(=O)/C=C/c2ccc(S(=O)(=O)N3CCOCC3)cc2)cc1`, the inhibition is -3.11% (inactive). With `COc1cc2[nH]c(=O)n(Cc3ccc(C(=O)NC4CCN(Cc5ccccc5)CC4)cc3)c(=O)c2cc1OC`, the inhibition was -5.4% (inactive). As for `CCc1nc(C)cn1S(=O)(=O)c1cc([N+](=O)[O-])ccc1Cl`, the figure is -5.64% (inactive); as for `COCCNC(=S)N1CCC(NC(=O)C23CC4CC(CC(C4)C2)C3)CC1`, -6.69% (inactive).

For the compound `O=c1[nH]c(SCc2cccc(F)c2)nc2ccccc12`, the inhibition was -1.03% (inactive). For the compound `CCOc1ccc(Br)cc1S(=O)(=O)N1CCC(C(=O)O)CC1`, the inhibition was -8.82% (inactive).

On to `O=C(COc1ccc(Cl)cc1[N+](=O)[O-])N1CCCCC1`, for which the inhibition was -5.02% (inactive). The figure for `Cn1cnc(S(=O)(=O)Nc2ccc3c(c2)OCCO3)c1` is 3.26% (inactive). As for `Cc1cccc2c1-c1sc(C(=O)NCCCN3CCc4ccccc4C3)cc1CO2`, the inhibition was -4.99% (inactive).

Regarding `Cc1ccc(Sc2ccncc2S(N)(=O)=O)cc1`, the inhibition is 5.95% (inactive). `CN1CCc2ccccc2C1Cc1ccccc1NC(=O)c1sc2ccccc2c1Cl` (stereo unspecified): the inhibition was 2.33% (inactive). The figure for `O=c1[nH]c(CN2CCOCC2)nc2scc(-c3ccccc3)c12` is -11.5% (inactive). For the compound `CC(C)(C)CC(C)(C)NCC(O)COCCOc1ccc(Br)cc1` (stereo unspecified), the inhibition is 1.54% (inactive). As for `CC1=NN(/C(=N\c2nnc(C)s2)Nc2ccccc2)[C@H](c2ccc(C)cc2)S1`, the figure is 0.56% (inactive).
